Experimental data: PubChem BioAssay (EPA / NIEHS)
Several values for one entry are separate records, joined by “and”; a condition that tells them apart may be missing. Equal entries are not always repeated. More than one record can exist for a structure, and the calls need not agree. Activity calls are given as the source filed them. Rule for the calls: active = hit-call score of the fitted dose curve at least 0.9, where 1 is the maximum; inactive = score below 0.9.

These molecules were tested on Matrix Metallopeptidase 1 (MMP1), MMP1 (gene 4312) (assay: BSK_BE3C_MMP1: BioMAP Diversity Plus: BE3C Assay for Matrix Metallopeptidase 1 (MMP1) Biomarker Activity (AID 2283024)). Settings: primary human bronchial epithelial cells; actives raise or lower the signal.
Protocol: BSK_BE3C is a cell-based, multiplexed-readout assay that uses bronchial epithelial cell, a human lung primary cell, with measurements taken at 24 hours after chemical dosing in a 96-well plate.BSK_BE3C_MMP1 is an assay component measured in the BSK_BE3C assay. It measures MMP-1 antibody related to regulation of gene expression using ELISA technology.Data from the assay component BSK_BE3C_MMP1 was analyzed into 1 assay endpoint. This assay endpoint, BSK_BE3C_MMP1, was analyzed with bidirectional fitting relative to DMSO as the negative control and baseline of activity. Using a type of binding reporter, gain or loss-of-signal activity can be used to understand changes in the signaling as they relate to the gene MMP1. Furthermore, this assay endpoint can be referred to as a primary readout, because this assay has produced multiple assay endpoints where this one serves a signaling function. To generalize the intended target to other relatable targets, this assay endpoint is annotated to the protease intended target family, where the subfamily is matrix metalloproteinase.
The levels of cell surface (or secreted, indicated by the prefix "s") biomarker endpoints were measured by ELISA. Overt cytotoxicity to cells in confluent adherent cultures (all systems other than the BT system) was assessed by measuring total protein levels using sulforhodamine B (SRB) staining in parallel cultures at the time of biomarker measurements, indicated as SRB endpoints. For proliferation assays for adherent cell types, individual cell types are cultured at sub-confluence and relative cell numbers quantified by SRB staining at time points optimized for each system (48 h: 3C and CASM3C systems; 72 h: BT and HDF3CGF systems; 96 h: SAg system). SRB was performed by staining cells with 0.1% SRB after fixation with 10% TCA and reading wells at 560 nm.Viability and proliferation of PBMC (T cells) was quantified by Alamar Blue reduction for the SAg and BT systems. For PBMC viability (referred to as PBMC Cytotoxicity within the assay endpoint names), cells were plated (75,000/well in a 96-well plate) and then chemical samples added for 1 h before addition of activators, SEB and TSST-1 (20 ng/mL final concentration each). Cells were incubated for 90 h. Then, Alamar Blue (20 uL/well) (Invitrogen, Cat DAL1100) was added for 6 h, and the plates were read with a fluorescence microplate reader at 546/580 nm (excitation/emission). For PBMC proliferation, cells were plated and activated as above but incubated for only 16 h prior to addition of Alamar Blue. Plates were read after 6 h.

SMILES | AC50 | outcome
COc1ccccc1Oc1c(NS(=O)(=O)c2ccc(C(C)(C)C)cc2)nc(-c2ncccn2)nc1OCCO | 20 µM (active) | inactive
Cc1cc(-n2nc3ccc(Cl)cc3n2)c(O)c(C(C)(C)C)c1 |  | inactive
CC(C)CC(=O)CC(C)CC(C)C (stereo not drawn) | 20 µM (active) | 
CCC(C)=NO |  | inactive
COc1cc(CNC(=O)CCCC/C=C/C(C)C)ccc1O | 14.4 µM (active) and 14 µM (active) | 
Sc1nc2ccccc2s1 |  | inactive
CCCCCCCCCCCCCCCCCC[N+](C)(C)C | 6.82 µM (active) | 
Oc1cccc2ccccc12 |  | inactive
CCCCCCCCCCC1CO1 (stereo not drawn) |  | inactive
CC[N+](CC)(CC(=O)Nc1c(C)cccc1C)Cc1ccccc1 (tested in a mixture with another compound) |  | inactive
CC[N+](CC)(CC(=O)Nc1c(C)cccc1C)Cc1ccccc1 |  | inactive
C1CN(CCOCCN2CCOCC2)CCO1 |  | inactive
COC(=O)/C=C\C(=O)OC |  | inactive
OC(C(F)(F)F)(C(F)(F)F)C(O)(C(F)(F)F)C(F)(F)F |  | inactive
O=C(C(=O)c1ccccc1)c1ccccc1 | 0.048 µM (active) | 
COc1ccc(C(=O)c2ccccc2O)c(O)c1 |  | inactive
CN(C)c1ccc(C(c2ccccc2)c2ccc(N(C)C)cc2)cc1 | 5.54 µM (active) | 
CCCCC(CC)COC(=O)C=Cc1ccc(OC)cc1 (stereo not drawn) |  | inactive
CCC[Si](OC(C)=O)(OC(C)=O)OC(C)=O |  | inactive
Cc1c(C(N)=O)cc([N+](=O)[O-])cc1[N+](=O)[O-] |  | inactive
Cc1cccnc1 |  | inactive
CC(C)C1OCCN1CCOC(=O)NCCCCCCNC(=O)OCCN1CCOC1C(C)C (stereo not drawn) |  | inactive
CCCCCCC(O)CCCCCCCCCCC(=O)OC (stereo not drawn) | 3.22 µM (active) | 
CN(C)CCC(c1ccc(Cl)cc1)c1ccccn1 (stereo not drawn) |  | inactive
CN(C)Cc1cc(C(C)(C)C)c(O)c(C(C)(C)C)c1 |  | inactive
CCCCCCCCCC/C=C/C1CC(=O)OC1=O (stereo not drawn) |  | inactive
O=[N+]([O-])c1cc(S(=O)(=O)Nc2ccccc2)ccc1Nc1ccccc1 | 5.29 µM (active) and 5.21 µM (active) | 
